# D1 ag – agonists of human D1 dopamine receptor. HEK293 T-REx D1 cells, calcium flux, agonist mode. activation, % at 2 µM. hit rate 1% among 360,000
# Target sequence (P21728 whole entry, looked up): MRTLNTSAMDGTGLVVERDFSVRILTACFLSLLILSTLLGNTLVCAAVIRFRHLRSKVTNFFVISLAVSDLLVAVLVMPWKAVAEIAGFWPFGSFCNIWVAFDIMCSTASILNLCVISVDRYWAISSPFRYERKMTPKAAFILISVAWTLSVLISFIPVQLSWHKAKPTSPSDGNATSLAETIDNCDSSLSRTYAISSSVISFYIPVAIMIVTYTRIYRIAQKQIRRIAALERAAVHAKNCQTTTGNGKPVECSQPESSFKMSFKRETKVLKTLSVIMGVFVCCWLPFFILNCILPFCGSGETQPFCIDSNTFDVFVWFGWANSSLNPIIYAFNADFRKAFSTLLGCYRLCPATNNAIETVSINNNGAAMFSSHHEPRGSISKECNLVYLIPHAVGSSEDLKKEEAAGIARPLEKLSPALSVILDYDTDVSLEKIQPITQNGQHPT
#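 Tetracycline-induced HEK293 TREx D1 cells, force-coupled to calcium signalling, were dye-loaded with a no-wash calcium kit. Compound was pin-added after a 10 s baseline. Fluorescence was read kinetically at 1 cycle/s for 180 s, with calcium rises flagged as agonism.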
# D1 antag – antagonists of human D1 dopamine receptor. P21728. HEK293 TREx D1 cells, calcium flux, dopamine EC80; stronger effect = lower value. activity change, negative = inhibition, % at 10 µM. hit rate 3.2% among 360,000. AID 504652; in the data active = activity change below about -30%
#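 Compound effects on dopamine-evoked calcium signalling were measured in tetracycline-induced HEK293 Trex D1 cells. Dopamine at EC80 followed a 180 s compound pre-read, and fluorescence was tracked kinetically for 180 s more.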
# D1 potentiator – enhances dopamine response at the human D1 receptor; P21728; potentiation, % at 10 µM; hit rate 0.036% among 360,000; HEK293 TREx D1 cells, calcium flux, dopamine EC20 potentiation; in the data active = potentiation above about 30%
# TRHR ag – TRH receptor (human) agonism; hit rate 0.18% among 360,000; TRHR cells, calcium flux fluo-8, FDSS agonist mode; activation, % at 2 µM
#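 Fluo-8-loaded TRHR cells; 10 s baseline, compound added, kinetic Ca2+ fluorescence read 1/s, agonist mode.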
# TRHR enhancer – TRH receptor (human) allosteric enhancement; P34981; TRHR cells, fluo-8 calcium fluorescence, EC20 TRH enhancement; enhancement, % at 2 µM; hit rate 0.66% among 360,000; AID 493056; in the data active = enhancement above about 30%
#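 Enhancer read-out: after compound pinning and an initial kinetic agonist-mode read, an EC20 of TRH (10 nM final) was injected and fluo-8 calcium signal (Ex 480/Em 530) followed at 1 s/cycle for 100 cycles in TRHR-expressing cells.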
# A number is an active result; - = inactive; . = no result shown. A selection: hits, their analogues and other compounds. The true share with any hit is near 4.7%. Cut-off read from the data, not from the text of the source, unless noted: active = activation above about 30%; inactive = the rest.
SMILES,D1 ag,D1 antag,D1 potentiator,TRHR ag,TRHR enhancer
C[C@@H]1C(=O)O[C@@H]2CC34[C@H]5C[C@@H](C(C)(C)C)C36[C@H](OC(=O)[C@@H]6O)OC4(C(=O)O5)[C@@]12O (some centres undefined),-,-38.1,-,-,-
CCCn1c(=O)c(C(=O)Nc2cccc(C)n2)c(O)c2ccccc21,-,-,-,-,-
COc1ccccc1NC(=S)NNC(=O)c1nn(C)c(C)c1Cl,-,-48.7,-,-,-
CCc1ccc(S(=O)(=O)c2cn(CC(=O)Nc3ccc(C)cc3)c3ccccc3c2=O)cc1,-,-,-,-,-
CCN(CC)S(=O)(=O)c1cc(C(=O)Nc2ccncc2)ccc1Cl,-,-31,-,-,-
CN(c1ccc(OCC(=O)OCC(=O)Nc2ccccc2)cc1)S(=O)(=O)c1cccs1,-,-47,-,-,-
COC(=O)CCC(=O)Nc1sc(C)c(C)c1C(N)=O,-,-41,-,-,-
O=C(NC1CCCC1)C1CCN(C(=O)c2ccc(-c3ccccc3)cc2)CC1,-,-38,-,-,-
Cc1c(C(=O)Nc2ccccc2)sc2nc[nH]c(=O)c12,-,-33,-,-,-
CC(C)c1ccc(OCC(O)CNC(C)c2ccccc2)cc1 (centres undefined),-,-,-,-,-
CCOC(=O)CN1N=C(c2ccc(C)cc2)CCC1=O,-,-,-,-,-
CCN(c1cccc(C)c1)S(=O)(=O)c1ccc(-c2cc(C)no2)s1,-,-,-,-,-
COc1ccc(/C=C/c2nc3ccccc3c(=O)n2-c2cccc(C(F)(F)F)c2)cc1,-,-,-,-,-
COC(=O)c1ccc(N2CCCCC2)c(NS(=O)(=O)c2ccc(C)cc2)c1,-,-,-,-,-
CCOC(=O)c1[nH]c(C)c(C(=O)NC2CCCCC2)c1C,-,-89,-,-,-
NC(=O)c1ccsc1NC(=O)COC(=O)Cc1c[nH]c2ccccc12,-,-34.1,-,-,-
Cc1cc(C)c(C)c(OCCOCCNCc2ccccc2)c1,32.7,-,-,-,-
Cc1ccc(Cl)cc1N1CCN(S(=O)(=O)c2cn(C)c(C)n2)CC1,-,-,-,-,-
Cc1ccc(Cl)cc1NC(=O)Nc1cccc(OCc2cc(=O)n3ccccc3n2)c1,-,-,-,-,-
CCN(CC)CCNC(=O)c1ccc(NC(=O)c2ccc(C(=O)c3ccccc3)cc2)cc1,-,-38,-,-,-
Cc1ccc(NC(=O)CNC2CCS(=O)(=O)C2)cc1C (centres undefined),-,-,-,-,-
Cc1cc(C(=O)COC(=O)c2ccc(O)cc2)c(C)n1CCc1ccc(F)cc1,-,-,-,-,33
O=C(C[n+]1cccc(CNC(=O)c2ccc(OC(F)F)cc2)c1)Nc1ccc(SC(F)F)cc1,-,-,-,-,-
COc1cccc(NC(=O)Nc2cc(C(=O)O)ccc2C)c1,-,-43.1,-,-,-
CCCNC(=O)c1[nH]c(C)c(C(=O)OCC)c1C,-,-40,-,-,-
SMILES,D1 ag,D1 antag,D1 potentiator,TRHR ag,TRHR enhancer
COc1ccc(S(=O)(=O)N2CCOCC2)cc1NC(=O)c1cc(C)oc1C,-,-,.,-,-
CCC(C)(CCNC(=O)Cc1ccccc1)c1ccccc1OC (centres undefined),-,-,-,-,-
COc1ccc(CNC(=O)C/C(C)=N/NC(=O)COc2ccc(C)cc2Br)cc1,-,-,-,-,32
CC(=O)c1c(C)[nH]c(C(=O)Nc2ccc(Cl)cc2)c1C,33.0,-63.1,-,-,36.0
COc1ccc(C(=O)c2sc(Nc3cccc(OC)c3)c(C(=O)Nc3cccc(C)c3C)c2N)cc1,71,-51,-,-,-
O=c1[nH]c(SCc2ccc(Cl)cc2)nc2c1CCC2,-,-,-,-,-
CCOC(=O)N1CCN(C(=O)c2noc3c2COc2ccccc2-3)CC1,-,-31,-,-,-
COc1cc2c(cc1OC)C1O[C@](CCCCN3C(=O)c4ccccc4C3=O)(C2)OC2=C1C(=O)CCC2,-,-,-,-,-
N#Cc1c(-n2ncnc2-c2ccc(Br)cc2)sc2c1CCCCC2,-,-,-,-,-
C=COCCNC(=O)Nc1ccc(Cl)c(Cl)c1,47,-57,-,-,-
CCOC(=O)c1cccc(NC(=O)COc2ccc3c(C)cc(=O)oc3c2)c1,-,-,-,-,-
Cc1ccc2nc(N(CCCN(C)C)C(=O)c3ccc(S(=O)(=O)N4CCCCCC4)cc3)sc2c1,37.6,-,-,-,-
CCOc1ccc(S(=O)(=O)Nc2ccc(C(=O)NCC3(N4CCCCC4)CCCCC3)cc2)cc1,54,-,-,-,-
CC(C)(C)C1CCc2c(sc(NC(=O)c3cccs3)c2C(N)=O)C1 (centres undefined),-,-,33,-,-
CCCCN(C)S(=O)(=O)c1ccc(C(=O)N(CCN(C)C)c2nc3ccc(C)cc3s2)cc1,-,-38.9,-,-,-
COc1cc(O)c(C(=O)/C=C/c2ccccc2)c(OC)c1,-,-56,-,-,-
COc1ccc(C)cc1NC(=O)CSc1nc(=O)n(Cc2ccco2)c2c1CCC2,-,.,-,-,-
O=C(CCCCn1c(=O)c2ccccc2n(CC(=O)NC2CCCC2)c1=O)NC1CCCC1,-,-39,-,-,-
Cc1cccc(S(=O)(=O)C(C#N)c2nc3ccccc3nc2N2CCCC2)c1 (centres undefined),34,-,-,-,-
Cn1c2ccccc2c(=O)c2ccc(-c3ccc4c(c3)OCO4)cc21,-,-48,-,-,-
O=C(NCCc1ccccc1)C1CCC(=O)N1C1CCCC1 (centres undefined),-,-,-,-,-
Cc1nn(C(C)C(=O)Nc2ccccc2C(F)(F)F)c(=O)c2c1sc1ccccc12 (centres undefined),-,-47,-,-,-
COc1cccc(NC(=O)CN(C)C(=O)CNC(=O)c2ccccc2F)c1,-,-33.2,-,-,-
C=CCN(c1ccccc1)S(=O)(=O)c1cccc(C(=O)OCC(=O)NCCOC)c1,-,-,-,-,-
N#Cc1c(-c2ccccc2Cl)cc(C2CC2)nc1N,99.2,-,-,-,-
O=C(Cn1cc(CN(Cc2ccccc2)Cc2ccccc2)nn1)Nc1cc(C(F)(F)F)ccc1Cl,-,-,-,-,-
Cc1ccc(NC(=O)c2ccc(OC(=O)c3ccco3)cc2)cc1,-,-,-,-,-
COc1ccc(C)cc1NC(=O)COC(=O)c1ccc(OCc2ccc(Cl)cc2Cl)c(OC)c1,-,-50,-,-,-
Cn1c(NCCc2ccccc2)cc(=O)n(C)c1=O,-,-,-,-,-

# Bioassay records: PubChem BioAssay, National Center for Advancing Translational Sciences (NCATS)
